Pf Dd2 growth: qHTS Primary assay for Inhibitors of Plasmodium falciparum Dd2 growth in vitro. P. falciparum Dd2 growth, SYBR Green, 72 h. Potency, µM (series often up to 28.9 µM), inactives show at the highest dose activity, negative = inhibition, actives largely listed as inhibitors. 120,000 compounds, 4.3% hits; active = well fitted inhibition curve with a large enough effect;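 note: plate controls were DMSO vehicle for no effect and reference drug for full effect; nearly all actives have a fitted effect of over 65% in size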
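Readout: SYBR Green fluorescence, 485 nm excitation, 535 nm emission, after ~16 h lysis at 37C. Before that, Dd2-infected red cells (2.5% hematocrit) grew 72 h with compound, 29 uM top final concentration.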
Starred values were filed as active, the others as inactive; i = inactive; [ ] = dose if it differs, or a comment. Shown is part of a subset that was picked to be rich in hits. Potency is the fitted concentration of half-maximal effect.

SMILES	Pf Dd2 growth
CC(C)(C)c1ccc(-c2cc(C[C@H]3CNCC[C@H]3CC(=O)N3CCN(c4ccc(F)cc4)CC3)no2)cc1	i
COCCCNC(=O)[C@@H]1Cc2cn(Cc3cc(C)on3)c3cccc(c23)[C@H](CC(C)C)N1	i
Cc1ccc(N(CC(O)Cn2c3ccccc3c3ccccc32)S(=O)(=O)c2ccc(F)cc2)cc1 (stereo not drawn)	13µM*
COCCOc1ccc(-c2noc([C@@H]3CCCN3Cc3c[nH]c4ccccc34)n2)cn1	i
CN1C(=O)c2cccn2CC1C(=O)NCc1ccco1 (stereo not drawn)	-5%
COc1ccc(-c2nc(C(C)C)nc3c2CN([S+](=O)([O-])c2cccs2)CC3)cc1	5µM*
Cc1ccc(NC(=O)c2cc3c(-c4ccccc4)nn(-c4ccccc4)c3s2)cc1	2.8µM*
Cc1ccc(S(=O)(=O)C(CNC(=O)Cc2ccc(Cl)cc2)c2cccs2)cc1 (stereo not drawn)	2%
CCCCC(=O)NC1CCN(c2cn[nH]c(=O)c2)CC1	2.8µM*
O=C(O)C1CCc2nnc(C3CCN(C(=O)c4ccc5c(c4)OCO5)CC3)n21 (stereo not drawn)	14%
CCS(=O)(=O)Nc1ccc(C2(C(=O)NCc3cccs3)CCCCC2)cc1	i
COc1ccc2[nH]c(C[C@@H]3C[C@@H](C(C)C)[C@H](CNC(=O)C4CCC4)C=C3C)nc2n1	11µM*
O=C(c1ccoc1)N1CCC(Nc2cccn3ncnc23)CC1	-18%
COc1ccc(-c2cc3c(cn2)CN(Cc2ccccc2)CCN3)cc1OC	11µM*
O=C(NCCc1ccc(Cl)cc1)c1cc(-c2cnccc2Cl)c2cccn2n1	-4%
COCCc1nncn1C1CCN(C(=O)c2cc(C)cc(C)c2)CC1	-5%
O=C(C[C@@H]1CCNC[C@@H]1Cc1cc(CSc2ccccc2)on1)N1CCCCC1	i
Cc1oc2c(c1C(=O)N1CCOCC1)CN(Cc1cccnc1)CC2	-6%
COc1ccc(-n2nc(C(=O)N(C)c3cc(C)ccc3C)c3c4ccccc4n(C)c3c2=O)cc1Cl	22%
Cc1nc(CCNC(=O)[C@H]2CNC[C@H](C(=O)N3CCOCC3)C2)sc1Cl	-9%
Cc1cc(C(=O)N[C@@H]2C[C@H](COc3ccc(S(C)(=O)=O)cc3)[C@@H](O)[C@H]2O)nn1C	-5%[44.1 µM]
CCOCC(=O)NC1CCN(c2cnn(C)c(=O)c2)CC1	20%
CCn1cc(CNCc2ccc(OCC(O)CN3CCSCC3)c(OC)c2)cn1 (stereo not drawn)	-4%
O[C@@H]1C[C@@H](c2nc(-c3ccc4c(c3)OCO4)no2)N(Cc2ccccn2)C1	i
NC(=O)c1cccnc1N1CCOC(CC(c2ccccc2)c2ccccc2)C1 (stereo not drawn)	7.9µM*
SMILES	Pf Dd2 growth
CCn1cc(-c2nc3cc(S(=O)(=O)NC(C)C)ccc3n2C(C)C)cn1	-18%
Cc1cccc(CNCc2ccccc2OCC(O)CN2CCSCC2)c1 (stereo not drawn)	1.6µM*
COC(=O)[C@@H](CC(C)C)NC(=O)[C@@H]1C[C@@H](n2nnc(C(N)=O)c2C(N)=O)CCN1C(=O)c1cccn1C	-10%
CN(C(=O)CSc1nc2ccc(NC(=O)c3cccc(F)c3)cc2s1)c1ccccc1	-15%
CCCS(=O)(=O)N1CCC2(CC1)CN(C(C)=O)CC2COC (stereo not drawn)	8%
CCN(CC)C(=O)C[C@@H]1c2nc(NC(=O)c3ccc(F)cc3)sc2C[C@@H]2[C@](C)(CO)[C@H](O)CC[C@]21C	-12%
COc1ccc(N2Cc3c(NCC4CC4)ncnc3N(C)CC2=O)cc1	14%
O=C(c1cnccn1)N1CCCC(Cc2nc(C3CCOCC3)no2)C1 (stereo not drawn)	30%
Cc1noc(C)c1CC(=O)N1CC[C@@H]2CN(S(C)(=O)=O)[C@@H]2C1	i
CN(C)[C@@H]1CN(C(=O)c2ccc(F)cc2)CC[C@]1(O)c1ccccc1	-11%[5.79 µM]
O=C1NCc2ccccc2CC12CCCN(Cc1cc(F)ccc1O)C2 (stereo not drawn)	8.9µM*
Cc1ccc(CNC(=O)N2CCCC(CN3CCCC3)CC2)cc1 (stereo not drawn)	4.5µM*
CCOc1ccccc1CNC(=O)c1nnn2cc(C)[nH]c(=O)c12	8.9µM*
COC(=O)c1cnc2c(c1)n(CCCn1cnnn1)c(=O)n2C1CCCCC1	13%
CC(C)C(=O)N1CCN(c2nc3c(s2)CC(C(=O)NCCc2cccs2)CC3)CC1 (stereo not drawn)	-16%
Cc1ccc(-n2c(C3CCN(C(=O)COc4ccc(Cl)cc4)CC3)n[nH]c2=O)cc1	0.89µM*
O=C(c1ccc(Cl)cc1)N1CCN(c2cc(-c3ccc(Cl)cc3)[nH]n2)CC1	i
CCC(=O)N1CCc2cc(Br)cc(S(=O)(=O)CCC(=O)NCCc3ccc(C)cc3)c21	-13%
O=C(CCc1ccc(-c2ccc(Cl)cc2)[nH]1)N[C@@H]1C[C@@H]2OCC[C@@H]21	i
COc1ccc(-c2noc(N3CCC(C(=O)Nc4cccc(C)c4C)CC3)n2)cc1	-2%
CC(=O)N1CCC(N[C@@H]2C[C@H](Cn3cc(C4CC4)nn3)[C@@H](O)[C@H]2O)CC1	30%
COc1ccc(C(=O)N[C@H]2CO[C@H]3[C@@H]2OC[C@H]3OCC(N)=O)cc1	-4%[44.1 µM]
COc1ccccc1-c1noc(-c2nc(-c3ccncc3)no2)n1	-8%
CCOc1ccccc1NC(=O)N1CCCCCCNC(=O)CC1	4%
Cc1ccc(CN2CCSc3ccc(C(=O)N4CCN(c5cccc(C)c5C)CC4)cc32)cc1	6.3µM*
SMILES	Pf Dd2 growth
COC1CCC(C(=O)N2CCc3c(n(CCOc4ccccc4)n(-c4ccccc4)c3=O)C2)CC1 (stereo not drawn)	-7%
CSCC(=O)N1C[C@@H](NC(=O)NC2CCCCC2)C[C@H]1C(=O)N[C@H](Cc1c[nH]c2ccccc12)C(N)=O	-5%
Cc1noc(C)c1C(=O)N1CCN(c2cccc(C=O)c2)C(=O)C1	3%
CCOC(=O)C1CCN(C(=O)c2nn(-c3ccc(C)cc3)c(=O)c3c2c2ccccc2n3C)CC1	i
CN(C)CCNC(=O)c1nc2nc(-c3ccccc3)c(-c3ccccc3O)cc2n1C	5.6µM*
COc1cccc(CC(=O)N2CCCN(S(C)(=O)=O)C(c3ccccc3)CC(=O)NCC2)c1 (stereo not drawn)	-11%
CN(C)C(C(=O)N1CCN(Cc2nccn2C)CC1)c1cccc(F)c1 (stereo not drawn)	-5%
COC[C@@H]1CN(S(=O)(=O)c2ccccc2C)C[C@H]1c1ccncc1	-19%
COc1ccc(C2C=C(c3ccccc3)Nc3nc(NC(=O)/C=C/c4ccccc4OC)nn32)cc1 (stereo not drawn)	10µM*
O=C(c1nccc2ccccc12)N1CCC(Cc2nc(C3CC3)n[nH]2)C1 (stereo not drawn)	i
O=C(COc1ccccc1)N[C@H]1CO[C@H]2[C@@H]1OC[C@@H]2n1nnnc1Oc1ccc(-n2ccnc2)cc1	-11%
COc1ccc(CN2CCCC3(COc4ccccc4[S+](=O)([O-])N3)C2)cc1 (stereo not drawn)	-2%
